Measurements as given in PubChem BioAssay (NCATS).
Results filed as inconclusive are left out. The source made the active and inactive calls. Calls follow the shape of the dose curve; as a rule, active = well fitted curve in the direction sought with a large enough effect; inconclusive = small, poorly fitted or top-dose-only effect, or another doubt; inactive = no such curve, though single readings can be large; an effect the other way counts as inactive or inconclusive.

Experiments:
[1] = system: HACAT; assay: qHTS assay to identify novel small-molecules to repurpose for Merkel cell carcinoma treatment (AID 1296009); conditions: MCC and control cell lines, CellTiter-Glo viability, 72 h; at 44.8 µM (top of the series) unless noted; also: nearly all actives have a fitted effect of over 60% in size; also: potency is read from the fitted curve at half-maximal effect
Method in brief: (§1)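 qHTS format: cells treated with library compounds in DMSO across 8 (NPC) or 11 (MIPE) concentrations. Readout after 72 hr at 37 degree celsius was CellTiter-Glo luminescence.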

[2] = system: MCC-13; assay: as above; conditions: MCC and control cell lines, CellTiter-Glo viability, 72 h; series mostly up to 46 µM
Method in brief: as §1

[3] = system: MCC-26; assay: as above; conditions: MCC and control cell lines, CellTiter-Glo viability, 72 h; series mostly up to 46 µM
Method in brief: as §1

[4] = system: MKL-1; assay: as above; conditions: MCC and control cell lines, CellTiter-Glo viability, 72 h; series mostly up to 46 µM
Method in brief: as §1

[5] = system: MKL-2; assay: as above; conditions: MCC and control cell lines, CellTiter-Glo viability, 72 h; series mostly up to 46 µM
Method in brief: as §1

[6] = system: WaGa; assay: as above; conditions: MCC and control cell lines, CellTiter-Glo viability, 72 h; series mostly up to 46 µM
Method in brief: as §1

[7] = system: C33A; assay: Primary qHTS to identify gynecologic anti-cancer compounds using libraries of approved drugs and bioactive compounds (AID 1345084); conditions: Gynecologic cancer cell panel viability, ATPlite luminescence, 48 h; series mostly up to 57.5 µM; also: nearly all actives have a fitted effect of over 55% in size
Method in brief: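 Cell viability after 48 h drug treatment, ATPlite luminescence readout; five doses.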

[8] = system: UISO; assay: qHTS assay to identify novel small-molecules to repurpose for Merkel cell carcinoma treatment (AID 1296009); conditions: MCC and control cell lines, CellTiter-Glo viability, 72 h; series mostly up to 46 µM; also: nearly all actives have a fitted effect of over 60% in size; also: potency is read from the fitted curve at half-maximal effect
Method in brief: as §1

[9] = system: NIH3T3; assay: as above; conditions: MCC and control cell lines, CellTiter-Glo viability, 72 h; at 44.8 µM (top of the series) unless noted
Method in brief: as §1

[10] = system: HEK293T; assay: as above; conditions: MCC and control cell lines, CellTiter-Glo viability, 72 h; at 44.8 µM (top of the series) unless noted
Method in brief: as §1

Measured: Potency

CCCCOc1ccc(C(=O)CCN2CCCCC2)cc1
inactive: [1] | [2] | [3] | [7]
active: [4] 9.44 µM | [5] 2.66 µM | [6] 23.7 µM

NCCC(O)(P(=O)(O)O)P(=O)(O)O
not listed: [9] | [10]
inactive: all other assays above

CCOC(=O)/C=C(C)/C=C/C=C(C)/C=C/c1c(C)cc(OC)c(C)c1C
inactive: [1] | [2] | [3] | [7]

Oc1ccc(Cl)c2cccnc12
inactive: [1] | [7]

CO/N=C1\CN(c2nc3c(cc2F)c(=O)c(C(=O)O)cn3C2CC2)CC1CN (stereo not given)
inactive: [1] | [2] | [4] | [5] | [8] | [6]

COc1ccc(CN2CCN(C(c3ccc(F)cc3)c3ccc(F)cc3)CC2)c(OC)c1OC
inactive: [1] | [2] | [3] | [7]

CCCCCC=CCC=CCCCCCCCC(=O)OCC
active: [5] 15 µM
not listed: [4] | [6] | [10]
inactive: all other assays above

Oc1c(I)cc(Cl)c2cccnc12
active: [5] 7.5 µM | [8] 16.8 µM | [6] 23.7 µM
inactive: [1]

O=C(O)CNC(=O)c1ccccc1
not listed: [3] | [10]
inactive: all other assays above

CC(=O)Oc1ccc(C(=C2CCCCC2)c2ccc(OC(C)=O)cc2)cc1
not listed: [9] | [10]
inactive: all other assays above

OC[C@H]1O[C@H](O[C@]2(CCl)O[C@H](CCl)[C@@H](O)[C@@H]2O)[C@H](O)[C@@H](O)[C@H]1Cl
not listed: [1]
inactive: all other assays above

Cc1ccc(C(=O)C(C)CN2CCCCC2)cc1 (stereo not given)
inactive: [1] inactive; activator | [2] | [4] | [9] | [8] | [7]
active: [5] 10.6 µM

Oc1ccc(O)cc1
inactive: [1] | [2] | [7]
active: [4] 5.31 µM | [5] 4.73 µM | [6] 1.88 µM

NC[C@H]1O[C@H](O[C@H]2[C@H](O)[C@@H](O[C@H]3O[C@H](CO)[C@@H](O)[C@H](N)[C@H]3O)[C@H](N)C[C@@H]2N)[C@H](N)[C@@H](O)[C@@H]1O
inactive: [1] inactive [at 17.4 µM] | [2] | [4] | [5] | [8] | [6] | [7]

OC(CCN1CCCCC1)(c1ccccc1)c1ccccc1
not listed: [3] | [9] | [10]
inactive: all other assays above

Cc1c(C)n(CCN(C)C)c2ccc(C(=O)OCCN(C)C)cc12
inactive: [1] | [2] | [4] | [5] | [8] | [7]

CN1CCN(CCCN2c3ccccc3Sc3ccc(S(=O)(=O)N(C)C)cc32)CC1
inactive: [1] | [2] | [3] | [8] | [7]

CCOC(=O)[C@H](CCc1ccccc1)N[C@@H](C)C(=O)N1Cc2ccccc2C[C@H]1C(=O)O
inactive: [1] | [2] | [7]

O=C(CCN1CCC(c2ccccc2)C1)c1ccc2c(c1)OCCO2 (stereo not given)
active: [4] 2.66 µM | [5] 0.841 µM | [6] 2.99 µM
inactive: [1] | [3] | [7]

O=c1ccc2ccccc2o1
not listed: [1]
inactive: all other assays above

Oc1c(I)cc(I)c2cccnc12
active: [4] 18.8 µM | [5] 11.9 µM
inactive: [1] | [2] | [3] | [7]

O=C1OCCN1/N=C/c1ccc([N+](=O)[O-])o1
inactive: [1] | [2] | [9] | [7]

CC(C)COC(=O)c1ccc(N)cc1
not listed: [3] | [9] | [10]
inactive: all other assays above

Cc1ccc(Nc2c(F)cccc2Cl)c(CC(=O)O)c1
not listed: [9] | [10]
inactive: all other assays above

COc1ccc(C2C(=O)c3ccccc3C2=O)cc1
not listed: [3] | [10]
inactive: all other assays above

NC(=O)C(=O)N/N=C/c1ccc([N+](=O)[O-])o1
inactive: [1] | [2] | [3] | [7]
active: [4] 26.6 µM | [5] 7.5 µM | [8] 29.9 µM | [6] 15 µM

CN1CCC(=C2c3ccccc3Sc3ccccc32)CC1
active: [5] 13.3 µM
inactive: [1] | [2] | [3] | [7]

CCN(CC)CCOC(=O)C(c1ccccc1)C1CCCCC1 (stereo not given)
not listed: [5] | [9] | [10]
inactive: all other assays above

CC(=O)OCC(=O)[C@@]1(O)[C@H](C)C[C@H]2[C@@H]3CCC4=CC(=O)C=C[C@]4(C)[C@@]3(F)[C@@H](O)C[C@@]21C
not listed: [1]
inactive: all other assays above
